Screening data: PubChem BioAssay, National Center for Advancing Translational Sciences (NCATS)
The full list was thinned out, with hits kept by preference.
VDR inh = Inhibitors of the vitamin D receptor (VDR): qHTS | Potency, µM, for the others: max response, negative = inhibition, usual class: inhibitors | VDR-SRC2-3 peptide fluorescence polarization, 2 h | AID 504847, 2011 | 400,000 tested, 0.93% active | Vitamin D3 receptor (Homo sapiens), P11473; also: % is scaled to controls: 0 for no effect and ±100 for the full control effect
Target sequence (P11473 whole entry, looked up): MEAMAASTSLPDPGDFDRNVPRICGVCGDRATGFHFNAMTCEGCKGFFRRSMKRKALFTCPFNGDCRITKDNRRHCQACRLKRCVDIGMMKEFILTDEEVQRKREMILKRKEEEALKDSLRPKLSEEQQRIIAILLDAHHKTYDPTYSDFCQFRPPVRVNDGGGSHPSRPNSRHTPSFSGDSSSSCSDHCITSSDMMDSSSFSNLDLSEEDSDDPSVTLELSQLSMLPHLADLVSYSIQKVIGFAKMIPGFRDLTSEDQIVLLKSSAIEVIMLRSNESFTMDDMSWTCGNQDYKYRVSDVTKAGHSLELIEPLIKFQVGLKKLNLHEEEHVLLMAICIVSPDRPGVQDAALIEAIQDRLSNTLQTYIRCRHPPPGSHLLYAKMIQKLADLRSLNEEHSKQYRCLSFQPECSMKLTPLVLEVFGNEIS
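VDR–SRC2-3 interaction, FP format. Cmpds 23 nl via pintool, brief spin, 2 h ambient incubation.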
12-LOX inh = Primary qHTS assay for inhibitors of human arachidonate 12S-lipoxygenase (ALOX12): Round 2 | Polyunsaturated fatty acid lipoxygenase ALOX12 (Homo sapiens), P18054 | purified 12hLO, xylenol orange hydroperoxide absorbance | Potency, µM (top dose mostly 108 µM), for inactives: top-dose activity change, negative = inhibition, hits mostly inhibitors | 580,000 tested, 1.1% active; also: % is scaled to controls: 0 for no effect and ±100 for the full control effect
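Purified human 12hLO at 150 nM in 25 mM Hepes, 0.01% Triton X-100, pH 7.0, preincubated 15 min at room temperature with compound. Reaction started with 40 uM arachidonic acid, 30 min at room temperature. Hydroperoxide measured by Fe-xylenol orange, 573/405 nm absorbance ratio.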
G9a inh = qHTS Assay for Inhibitors of Histone Lysine Methyltransferase G9a | 350,000 tested, 8.8% active | Potency, µM (doses to about 102 µM), without a hit: top-dose activity, negative = inhibition, most hits filed as inhibitors | Histone-lysine N-methyltransferase EHMT2 (Homo sapiens), Q96KQ7 | G9a H3K9 monomethylation, AlphaScreen, 2 h | AID 504332, 2011; also: % is scaled to controls: 0 for no effect and ±100 for the full control effect; nearly all actives have a fitted effect of over 75% in size
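Step 1: enzyme (final 20 nM) with compound, 15 min RT. Step 2: substrate peptide 500 nM and SAM 20 uM, 2 h RT. Step 3: anti-H3K9me1 antibody and AlphaScreen beads, 10 min, then plate read.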
Glioma ERSR ind = qHTS for Inducers of the Endoplasmic Reticulum Stress Response (ERSR) in Human Glioma: qHTS | Potency, µM, inactives show at the highest dose activation, usual class: activators | U87-MG GRP78 promoter luciferase reporter, 16 h | 420,000 tested, 0.02% active | AID 602332, 2012; also: series mostly up to about 76 µM; % of control where 0% means no effect; nearly all actives have a fitted effect of over 35% in size
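ERSR induction read as luciferase luminescence (Bright-Glo, 10 min at room temperature) in stably transfected human U87-MG glioma cells exposed to compounds for 16 h, using GRP78 as sensor.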
Sfp inh = qHTS Assay for Inhibitors of Bacillus subtilis Sfp phosphopantetheinyl transferase (PPTase). 4'-phosphopantetheinyl transferase ffp (Bacillus subtilis), Q9F4F7. Potency, µM, for the others: largest response in the series, negative = inhibition, actives largely listed as inhibitors. AID 1490, 2009. Biochemical Sfp PPTase activity, qHTS. 310,000 tested, 3.5% active;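 also: the enzyme is Sfp with the accession as filed and its product quenches rhodamine fluorescence; 0% = enzyme reaction without inhibitor and -100% = no enzyme wells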
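Reaction rates are the 30-min fluorescence difference (ex 525, em 598 nm) in wells containing 15 nM Sfp, 5 uM rhodamine-CoA and 12.5 uM BHQ-2-YbbR at pH 7.6 with 10 mM MgCl2.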
An asterisk follows results filed as active; ? = inconclusive; · = no result shown; [ ] = dose if it differs, or a comment. Calls follow the shape of the dose curve; as a rule, active = well fitted curve in the direction sought with a large enough effect; inconclusive = small, poorly fitted or top-dose-only effect, or another doubt; inactive = no such curve, though single readings can be large; an effect the other way counts as inactive or inconclusive. Potency is read from the fitted curve at half-maximal effect.

SMILES | VDR inh | 12-LOX inh | G9a inh | Glioma ERSR ind | Sfp inh
C=CCNC(=O)COC(=O)c1ccc(Cl)c(S(=O)(=O)N(Cc2ccccc2)c2ccccc2)c1 | 15.5% | -11.6% | 31.6µM* | -2.4% | 4.3%
CC(C)CCNCC(=O)NC(c1ccccc1)c1ccccc1 | -23.3% | -8.2% | 5.62µM* | -5.3% | -3.8%
COc1ccc2c(CN(C)CCOc3ccccc3Cl)cc(=O)oc2c1 | · | 45.1% | · | · | ·
Cc1nc2ccccc2c(=O)n1/N=C/c1ccccc1O | 1.3% | 34.8% | · | 5.2% | -5.8%
CC1=CC(c2ccc(Cl)cc2)n2nc(NS(=O)(=O)c3ccc(C)cc3)nc2N1 (centres undefined) | -21.0% | ? | 31.6µM* | 0.7% | -4.0%
COc1ccccc1N1CCN(Cc2ccc(Br)o2)CC1 | -5.5% | ? | ? | -2.6% | ?
COc1cccc(C2=CC(c3cccc(OC)c3OC)n3nnnc3N2)c1 (centres undefined) | 0.7% | ? | 10µM* | ? | ?
O=[N+]([O-])c1ccc(O)c(NC(=S)Nc2ccccc2)c1 | ? | -22.0% | 4.47µM* | 4.0% | 50.1µM*
CC(NCC1COc2ccccc2O1)C(=O)NCc1ccccc1 (centres undefined) | -4.1% | -28.7% | 44.7µM* | -3.4% | ?
Nc1ccccc1NC1=CC(=O)CC(c2ccco2)C1 (centres undefined) | 3.8% | 492.1% | 10µM* | -3.9% | 8.91µM*
Cn1cccc1Cc1nnc(SCC(=O)N2CCCC2)n1CCc1ccccc1 | -7.3% | 13.6% | ? | -5.0% | 14.7%
CC(C)NCc1ccc(-c2ccc(C(C)O)cc2)o1 (centres undefined) | · | -24.8% | · | · | ·
CCOc1ccccc1C(=O)Nc1ccc2nc3c(c(Nc4ccc(OC)c(OC)c4)c2c1)CCCC3 | -5.3% | ? | -29.2%[59 µM] | -10.5% | ·
COCCCN=C1NN=C(c2cc(C)n(Cc3ccco3)c2C)CS1 | -10.7% | -19.8% | ? | -12.0% | ?
Cn1c(CNC(=O)c2ccc(F)cc2)nc2ccccc21 | 79.4µM* | 3.9% | 7.6% | -1.9% | 12.7%
O=C(NNC(=S)Nc1ccccc1)c1cccc(Br)c1 | 4.8% | 14.4% | 50.1µM* | 5.5% | 13.6%
O=C(NCc1ccc2c(c1)OCO2)C1COC2(CCCCC2)N1C(=O)c1cccc(F)c1 (centres undefined) | · | -1.2% | · | · | ·
O=C(/C=C/c1ccccc1[N+](=O)[O-])c1ccc(F)cc1 | ? | -3.7% | 39.8µM* | 3.4% | -28.0%
COc1ccc(-c2cc(N3CCCN(C(=O)c4ccc(C)c(F)c4)CC3)n[nH]2)cc1 | · | 39.4% | · | · | ·
NC(CSCSCC(N)C(=O)O)C(=O)O (centres undefined) | 6.4% | · | · | -2.0% | 10.7%
O=C(NCCNC(=O)C1CC1)c1cc2ccccc2[nH]1 | · | 10.6% | · | · | ·
CCOC(=O)C1=C(CSc2nc3c(cc2C#N)CN(C)CC3)OC(N)=C(C#N)C1c1ccccc1 (centres undefined) | -13.7% | -1.1% | 50.1µM* | -2.9% | ?
COCCn1c(-c2ccc(-c3ccc([N+](=O)[O-])cc3Br)o2)nc2c1c(=O)[nH]c(=O)n2CC(C)C | -2.9% | ? | 35.5µM* | 3.5% | 28.2µM*
Cc1ccc(S(=O)(=O)NCC(c2ccc(N(C)C)cc2)N2CCc3ccccc32)cc1C (centres undefined) | 0.1% | 0.5% | 5.62µM* | -1.2% | ·
COCCn1c(C)cc(C2=NNC(=NC3CC3)SC2)c1C | -0.7% | -11.4% | 39.8µM* | -14.1% | 50.1µM*
COc1cc(OC)cc(C(=O)NNC(=O)c2ccc3ccccc3n2)c1 | -14.9% | 25.9% | -20.3% | ? | ·
CCc1ccccc1NC(=O)C1CCCC1 | -2.7% | 10.1% | · | -1.4% | ·
O=C1OCC2=C1C(c1ccc3c(c1)OCO3)CC(=O)N2c1ccccc1 (centres undefined) | · | 47.9% | · | · | ·
CC1CCC(NC(=S)NCCN(C)C)CC1 (centres undefined) | 2.3% | -20.9% | 39.8µM* | 4.6% | ?
Cc1cccc(C2c3[nH]c4ccccc4c3CCN2C(=O)c2ocnc2C)n1 (centres undefined) | -0.3% | 0.0% | 31.6µM* | -2.5% | -12.1%
